# Measurements taken from the supplement of paper PMC10338343.
# ± gives the standard deviation.
# System: MILI (PIWIL2) piRISC loaded with piRNA #1 (26 nt)
# Assay: pre-steady-state target cleavage rate (min^-1); guide: piRNA #1 5'p-UGAGGUAGUAGGUUGUAUAGUAUCCA; MIWI and MILI are mouse PIWI proteins and EfPiwi is from a freshwater sponge; tags in brackets are library labels; higher = faster piRNA-guided slicing of the target
# Details: auxiliary factor: 500 nM mouse GTSF1
# In short: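 A burst-and-steady-state fit was used to obtain the pre-steady-state cleavage rate. The input data were sequencing reads of uncleaved targets, normalised to depth and to weakly complementary targets, from a […] transcribed, DNA-blocked target RNA library mixed with 1 nM active affinity-purified piRISC holding one synthetic guide, with or without 500 nM GTSF1 partner protein, in HEPES–potassium acetate buffer at 33 °C for 0–8 or 0–960 min. Three trials were pooled and k3 was capped at 0.0001 min^-1.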
# 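Further: 1 nM active piRISC with 0.1 nM target library at 33 °C single turnover.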
row,Sequence,pre-steady-state target cleavage rate
1,GGAGACCUAUCAAUAGAACCUACUACCUCA,0.0159 ± 0.0039
2,GGAGUGGAUUCUAUACAACCUACUUCCUCA,0.00383 ± 0.0021
3,GGAGACCUAUCUAUACAACCUACUUCCACA,0.0447 ± 0.011
4,GGAGACCUAUGUAUUGAACCUACUACCUCA,0.00285 ± 0.0015
5,GGAGACCAUACUAUACAACCUACAACCACA,0.0647 ± 0.017
6,GGAGACCUAUGAUUACAACCUAAUACCUCA,0.00387 ± 0.0022
7,GGAGACCUAACUUAACAACCUACUACCUCA,0.0309 ± 0.012
8,GGAGACCUAUGAUUACAACCUUCUACCUCA,0.00235 ± 0.0023
9,GGAGACCUAUCUAUAGAACGUACUACCUCA,0.00596 ± 0.0017
10,GGAGACCUAUGUUUACAACCUACUACCACA,0.0147 ± 0.0041
11,GGAGACGAUACUAUACAACGUAGUACCUCA,0.00546 ± 0.0032
12,GGAGACCUAUGAUUACAUCCUACUACCUCA,0.0102 ± 0.0027
13,GGAGACCUAUGUAUUCAACCUACUACCUGA,0.0167 ± 0.0046
14,GGAGACCUAUCUGUACAACCUACUACCUCA,0.0491 ± 0.0092
15,GGAGACCUAUGUAUACAACCAUACUACCUCA,0.00475 ± 0.0025
16,GGAGACCUAUGAAUACUAGCUACUACCUCA,0.00307 ± 0.002
17,GGAGACCUAUCUAUAGAACCUACUACCUCA,0.0821 ± 0.013
18,GGAGACCUUACUAUACAACCUACUGACCUCA,0.107 ± 0.017
19,GGAGACCUAUGAAUACAACCUACUACUUCA,0.00709 ± 0.0022
20,GGAGACCUAUCUAAACAACGUACUACCUCA,0.00647 ± 0.0027
21,GGAGACCUAUCUAUACAAGCUAGUACCUCA,0.107 ± 0.017
22,GGAGACCAUACUAUAGAAGCUACUACCUCA,0.0882 ± 0.013
23,GGAGACCUUACUUUACAACCAACUACCUCA,0.00491 ± 0.0033
24,GGAGACCUAACUAAAGAACCUACUACCUCA,0.0693 ± 0.013
